Assay [1] is described as follows: ATG_PPRE_CIS: Attagene CIS-FACTORIAL HepG2 Assay for human Peroxisome Proliferator-activated Response Element (PPRE) (AID 2282958). The conditions noted are these: HepG2 PPRE cis-element reporter, Attagene transcription factor profiling; actives raise or lower the signal. Summed up: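 HepG2 cells transiently transfected with multiplexed cis-element reporter units measure endogenous transcription factor activity. After 24 h compound exposure, reporter mRNA is quantified by RT-PCR, 6-FAM labeling, HpaI digestion and capillary electrophoresis; bidirectional fits are made against DMSO baseline.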

Assay [2] in a line: ATG_RORE_CIS: Attagene CIS-FACTORIAL HepG2 Assay for human RAR-related Orphan Receptor Element (RORE) (AID 2282959). Particulars: HepG2 Attagene cis-factorial RORE reporter, mRNA; actives raise or lower the signal. Summed up:
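HepG2 cells transiently transfected with multiple cis-element reporter transcription units, exposed to chemical for 24 h. Reporter mRNA quantified by RT-PCR, 6-FAM primer-extension labeling, HpaI digestion and capillary electrophoresis; bidirectional fit versus DMSO baseline.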

Assay [3] in a line: ATG_Sox_CIS: Attagene CIS-FACTORIAL HepG2 Assay for human SRY-box transcription factor (SOX) (AID 2282960). Particulars: HepG2 Attagene cis-factorial SOX reporter, mRNA; actives raise or lower the signal. Summed up:
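HepG2 cells transiently transfected with cis-element-driven multiple reporter transcription units, dosed 24 h; reporter mRNA measured by RT-PCR, FAM labelling, HpaI digestion and capillary electrophoresis. Bidirectional fit versus DMSO baseline.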

Assay [4] addresses Transcription factor Sp1 (Homo sapiens) (UniProt P08047). The assay can be described thus: ATG_Sp1_CIS: Attagene CIS-FACTORIAL HepG2 Assay for human Specificity Protein 1 (Sp1) (AID 2282961). Particulars: HepG2 Sp1 cis-reporter transcription, actives raise or lower the signal. Summed up:
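HepG2 cells transiently transfected with multiple reporter transcription units driven by cis-regulatory elements; Sp1-responsive reporter mRNA measured 24 h after dosing by RT-PCR and capillary electrophoresis fluorescence, fitted bidirectionally against DMSO baseline.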

The nature of assay [5]: ATG_SREBP_CIS: Attagene CIS-FACTORIAL HepG2 Assay for human Sterol Regulatory Element Binding (SREBP) (AID 2282962). The conditions noted are these: HepG2 Attagene cis-factorial SREBP reporter, mRNA; actives raise or lower the signal. Summed up:
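mRNA induction of transfected cis-promoter reporters in HepG2 cells, 24 h post-dose. Detection: RT-PCR with 6-FAM-labelled products, HpaI digest, capillary electrophoresis. DMSO served as negative control and baseline.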

Assay [6] concerns the target Signal transducer and activator of transcription 3 (Homo sapiens) (UniProt P40763). Nature of the assay: ATG_STAT3_CIS: Attagene CIS-FACTORIAL HepG2 Assay for human Signal Transducer and Activator of Transcription 3 (STAT3) (AID 2282963). The conditions noted are these: HepG2, Attagene cis-factorial STAT3 reporter transcription; actives raise or lower the signal. Summed up:
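HepG2 cells transiently transfected with multiple cis-element-driven reporter units report endogenous transcription factor activity. After 24 h compound exposure, reporter mRNA is measured by RT-PCR, 6-FAM labelling, HpaI digestion and capillary electrophoresis. Fitted bidirectionally versus DMSO.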

Assay [7] can be described thus: ATG_TCF_b_cat_CIS: Attagene CIS-FACTORIAL HepG2 Assay for human T-Cell-Factor with beta-catenin (TCF/b-cat) (AID 2282965). The conditions noted are these: HepG2 TCF/beta-catenin cis-reporter transcription, actives raise or lower the signal. Summed up: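 HepG2 cells transiently transfected with cis-promoter-driven multiplexed reporter units; reporter mRNA measured 24 h after dosing by RT-PCR, FAM labelling, HpaI digestion and capillary electrophoresis. Bidirectional fitting relative to DMSO baseline.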

Assay [8] is described as follows: ATG_TAL_CIS: Attagene CIS-FACTORIAL HepG2 Assay for human TAL Basal Promoter (AID 2282966).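 Note: background control endpoint measuring basal TAL promoter reporter mRNA not a specific factor.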 The conditions noted are these: HepG2 Attagene cis-factorial TAL promoter reporter; actives raise or lower the signal. Summed up:
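HepG2 cells were transiently transfected with promoter-driven multiplexed reporter units and dosed for 24 h. Reporter mRNA was measured by RT-PCR with capillary electrophoresis fluorescence; bidirectional fits used DMSO as baseline, serving as a background control.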

Assay [9] is described as follows: ATG_TGFb_CIS: Attagene CIS-FACTORIAL HepG2 Assay for human Transforming Growth Factor (TGF) (AID 2282967). The conditions noted are these: HepG2 Attagene CIS TGFb reporter, mRNA transcription; actives raise or lower the signal. Summed up:
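Liver HepG2 line, cis-factorial reporter panel, 24 h dosing. Quantitation: RT-PCR products labeled with 6-FAM, cut with HpaI, resolved by capillary electrophoresis; DMSO-referenced bidirectional analysis.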

Assay [10] is described as follows: ATG_VDRE_CIS: Attagene CIS-FACTORIAL HepG2 Assay for human Vitamin D Receptor Element (VDRE) (AID 2282968). Particulars: HepG2 VDRE cis-reporter transcription, actives raise or lower the signal. Summed up: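 Transiently transfected HepG2 cells carrying cis-regulated reporter transcription units were exposed for 24 h. Reporter mRNA was measured by RT-PCR with fluorescent labelling and capillary electrophoresis, and fitted in both directions against DMSO.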

Assay [11] addresses Nuclear receptor subfamily 1 group I member 3 (Homo sapiens) (UniProt Q14994). The assay can be described thus: ATG_CAR_TRANS: Attagene TRANS-FACTORIAL HepG2 Assay for human Constitutive Androstane Receptor (CAR) (AID 2282969; active = hit-call score of the fitted dose curve at least 0.9, where 1 is the maximum;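 note: activators raise reporter mRNA above DMSO so AC50 marks induction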). The conditions noted are these: HepG2 Attagene TRANS-FACTORIAL CAR reporter. Summed up:
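HepG2 cells transiently transfected with GAL4-UAS reporter units; TRANS format reads activity of exogenous chimeric NR-Gal4 protein. After 24 h dosing, reporter mRNA quantified by RT-PCR, 6-FAM labelling and capillary electrophoresis; gain of signal fitted against DMSO.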

The target in assay [12] is Estrogen receptor (Homo sapiens) (UniProt P03372). Nature of the assay: ATG_ERa_TRANS: Attagene TRANS-FACTORIAL HepG2 Assay for human Estrogen Receptor alpha (ERa) (AID 2282970; active = hit-call score of the fitted dose curve at least 0.9, where 1 is the maximum). The conditions noted are these: HepG2 Attagene TRANS ERa GAL4 reporter, mRNA. Summed up:
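HepG2 cells transiently transfected with multiplexed GAL4-UAS reporter units; ERa activity read via exogenous chimeric NR-Gal4 protein. After 24 hour compound exposure, reporter mRNA measured by RT-PCR with 6-FAM labelling and capillary electrophoresis; gain-of-signal fitted relative to DMSO.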

The target of assay [13] is X-box-binding protein 1 (Homo sapiens) (UniProt P17861). Nature of the assay: ATG_Xbp1_CIS: Attagene CIS-FACTORIAL HepG2 Assay for human X-box Binding Protein 1 (XBP1) (AID 2282972). The conditions noted are these: HepG2 XBP1 cis-element reporter, Attagene multiplex; actives raise or lower the signal. Summed up: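 Fluorescence-labelled cDNA fragments from reporter transcripts, separated by capillary electrophoresis, give the signal. Source: HepG2 cells transfected with promoter-driven reporter units, harvested 24 h post-dose. DMSO served as reference for bidirectional curve fitting.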

Assay [14] is described as follows: ATG_M_19_TRANS: Attagene TRANS-FACTORIAL HepG2 Assay for M19 Transcription Factor (Internal Marker) (AID 2282974; active = hit-call score of the fitted dose curve at least 0.9, where 1 is the maximum). Particulars: HepG2 Attagene TRANS-FACTORIAL M19 internal marker reporter. Summed up: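 HepG2 cells transiently transfected with multiple GAL4-UAS reporter transcription units were exposed to chemicals for 24 h. Reporter mRNA was read by RT-PCR, 6-FAM primer extension, HpaI digestion and capillary electrophoresis; gain of signal fitted relative to DMSO.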

The target of assay [15] is Steroid hormone receptor ERR1 (Homo sapiens) (UniProt P11474). Nature of the assay: ATG_ERRa_TRANS: Attagene TRANS-FACTORIAL HepG2 Assay for human Estrogen-Related Receptor alpha (ERRa) (AID 2282971; active = hit-call score of the fitted dose curve at least 0.9, where 1 is the maximum). The conditions noted are these: HepG2 Attagene TRANS reporter, ERRa transactivation. Summed up: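 HepG2 cells transiently transfected with multiplexed GAL4-UAS reporter units reading chimeric ERRa-Gal4 activity; 24 h compound exposure. Reporter mRNA measured by RT-PCR, 6-FAM labelling, HpaI digest and capillary electrophoresis; gain of signal fitted versus DMSO baseline.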

Assay [16] in a line: ATG_GAL4_TRANS: Attagene TRANS-FACTORIAL HepG2 Assay for GAL4 (Internal Marker) (AID 2282976; active = hit-call score of the fitted dose curve at least 0.9, where 1 is the maximum). Particulars: HepG2 Attagene TRANS GAL4 internal marker reporter. Summed up:
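HepG2 cells transiently transfected with multiplexed GAL4-UAS reporter constructs were dosed for 24 h. Reporter mRNA was measured by RT-PCR, 6-FAM primer extension, HpaI digestion and capillary electrophoresis, and gain of signal was fitted relative to DMSO.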

Assay [17] addresses Estrogen-related receptor gamma (Homo sapiens) (UniProt P62508). The assay can be described thus: ATG_ERRg_TRANS: Attagene TRANS-FACTORIAL HepG2 Assay for human Estrogen-Related Receptor gamma (ERRg) (AID 2282977; active = hit-call score of the fitted dose curve at least 0.9, where 1 is the maximum;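 note: hits increase reporter signal over DMSO so potencies reflect activators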). The conditions noted are these: HepG2 Attagene TRANS reporter, ERRg transactivation. Summed up: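 HepG2 cells transiently transfected with multiplexed GAL4-UAS reporter units driven by chimeric NR-Gal4 proteins; 24 h exposure. Reporter mRNA quantified by RT-PCR, fluorescent labelling, HpaI digestion and capillary electrophoresis; gain of signal vs DMSO.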

Assay [18] has as its target Bile acid receptor (Homo sapiens) (UniProt Q96RI1). Nature of the assay: ATG_FXR_TRANS: Attagene TRANS-FACTORIAL HepG2 Assay for Farnesoid X Receptor (FXR) (AID 2282979; active = hit-call score of the fitted dose curve at least 0.9, where 1 is the maximum;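 note: hits raise reporter mRNA above DMSO so AC50 marks FXR activation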). Particulars: HepG2 Attagene TRANS FXR-GAL4 reporter transcription. Summed up:
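HepG2 cells transiently transfected with reporter constructs in which a chimeric FXR-GAL4 protein drives a GAL4-UAS reporter; 24 h compound exposure. Reporter mRNA measured by RT-PCR, FAM labelling, HpaI digestion and capillary electrophoresis; gain-of-signal versus DMSO.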

Assay [19] can be described thus: ATG_TA_CIS: Attagene CIS-FACTORIAL HepG2 Assay for human TA Basal Promoter (AID 2282964). Particulars: HepG2 Attagene CIS-factorial TA basal promoter reporter; actives raise or lower the signal. Summed up:
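Background internal-marker endpoint from a 52-component HepG2 cis-reporter panel. Cells treated 24 h; reporter transcripts quantified via RT-PCR and CE fluorescence against DMSO baseline.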

The target of assay [20] is Glucocorticoid receptor (Homo sapiens) (UniProt P04150). The assay can be described thus: ATG_GR_TRANS: Attagene TRANS-FACTORIAL HepG2 Assay for human Glucocorticoid Receptor (GR) (AID 2282978; active = hit-call score of the fitted dose curve at least 0.9, where 1 is the maximum;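 note: activators score as hits since higher reporter transcript over DMSO is fitted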). Particulars: HepG2 Attagene TRANS GR reporter, mRNA transcription. Summed up:
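HepG2 cells transiently transfected with multiplexed reporter units in which chimeric NR-GAL4 proteins drive GAL4-UAS reporters; 24 h compound exposure. Reporter mRNA measured by RT-PCR, 6-FAM labelling, HpaI digestion and capillary electrophoresis; gain-of-signal fitted versus DMSO.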

Each structure is given as a SMILES string. Inconclusive results are not listed. Active and inactive are the calls of the source. Rule for the calls, unless noted: active = hit-call score of the fitted dose curve at least 0.9, where 1 is the maximum; inactive = score below 0.9.

Transcription factor Sp1 (Homo sapiens), sequence (P08047 whole entry, looked up): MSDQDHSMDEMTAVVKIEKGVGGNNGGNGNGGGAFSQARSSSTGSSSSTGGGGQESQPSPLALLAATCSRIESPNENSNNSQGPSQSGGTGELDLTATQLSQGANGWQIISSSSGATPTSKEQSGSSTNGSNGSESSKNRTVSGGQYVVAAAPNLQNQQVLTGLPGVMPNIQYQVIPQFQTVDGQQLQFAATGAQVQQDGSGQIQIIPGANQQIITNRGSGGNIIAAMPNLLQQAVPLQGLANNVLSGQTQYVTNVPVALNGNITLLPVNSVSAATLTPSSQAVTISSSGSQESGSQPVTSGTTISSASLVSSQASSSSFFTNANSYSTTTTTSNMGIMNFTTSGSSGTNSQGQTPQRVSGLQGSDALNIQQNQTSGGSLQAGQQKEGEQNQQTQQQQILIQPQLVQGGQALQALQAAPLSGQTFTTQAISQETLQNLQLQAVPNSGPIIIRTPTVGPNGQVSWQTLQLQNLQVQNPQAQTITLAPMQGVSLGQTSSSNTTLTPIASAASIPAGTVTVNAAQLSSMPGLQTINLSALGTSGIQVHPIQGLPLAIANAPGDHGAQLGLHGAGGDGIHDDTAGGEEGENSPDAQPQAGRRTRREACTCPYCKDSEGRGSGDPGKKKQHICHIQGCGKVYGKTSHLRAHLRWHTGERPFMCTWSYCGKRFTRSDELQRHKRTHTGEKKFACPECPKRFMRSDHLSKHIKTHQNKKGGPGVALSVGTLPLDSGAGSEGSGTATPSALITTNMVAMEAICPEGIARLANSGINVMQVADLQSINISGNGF
X-box-binding protein 1 (Homo sapiens), sequence (P17861 whole entry, looked up, the tested form may be a part): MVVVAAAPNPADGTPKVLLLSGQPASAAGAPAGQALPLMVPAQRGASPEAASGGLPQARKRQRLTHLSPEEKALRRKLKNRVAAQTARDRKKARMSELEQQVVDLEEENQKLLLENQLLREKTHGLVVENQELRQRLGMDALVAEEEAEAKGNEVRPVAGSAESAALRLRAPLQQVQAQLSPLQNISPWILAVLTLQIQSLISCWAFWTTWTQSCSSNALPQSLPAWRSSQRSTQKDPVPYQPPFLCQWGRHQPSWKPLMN
Signal transducer and activator of transcription 3 (Homo sapiens), sequence (P40763 whole entry, looked up): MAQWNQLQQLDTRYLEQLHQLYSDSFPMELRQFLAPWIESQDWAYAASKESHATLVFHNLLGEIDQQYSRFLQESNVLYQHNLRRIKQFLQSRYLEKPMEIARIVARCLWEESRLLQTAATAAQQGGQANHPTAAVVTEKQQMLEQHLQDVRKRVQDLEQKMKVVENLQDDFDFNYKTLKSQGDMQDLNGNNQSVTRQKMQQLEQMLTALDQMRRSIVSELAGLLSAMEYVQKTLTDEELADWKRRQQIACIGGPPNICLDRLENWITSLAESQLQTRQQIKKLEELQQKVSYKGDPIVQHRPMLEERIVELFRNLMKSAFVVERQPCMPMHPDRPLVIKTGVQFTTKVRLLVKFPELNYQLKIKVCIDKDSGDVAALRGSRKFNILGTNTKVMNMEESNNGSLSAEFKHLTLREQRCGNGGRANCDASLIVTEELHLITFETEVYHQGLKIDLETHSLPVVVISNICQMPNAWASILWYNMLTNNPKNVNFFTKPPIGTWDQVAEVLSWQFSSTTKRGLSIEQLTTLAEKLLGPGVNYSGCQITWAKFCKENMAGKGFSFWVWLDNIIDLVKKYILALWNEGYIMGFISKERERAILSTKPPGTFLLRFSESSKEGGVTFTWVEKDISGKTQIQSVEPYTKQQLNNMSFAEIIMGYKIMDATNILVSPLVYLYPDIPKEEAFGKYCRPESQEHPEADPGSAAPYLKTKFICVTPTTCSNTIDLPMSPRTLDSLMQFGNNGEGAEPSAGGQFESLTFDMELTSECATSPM
Estrogen receptor (Homo sapiens), sequence (P03372 whole entry, looked up, the tested form may be a part): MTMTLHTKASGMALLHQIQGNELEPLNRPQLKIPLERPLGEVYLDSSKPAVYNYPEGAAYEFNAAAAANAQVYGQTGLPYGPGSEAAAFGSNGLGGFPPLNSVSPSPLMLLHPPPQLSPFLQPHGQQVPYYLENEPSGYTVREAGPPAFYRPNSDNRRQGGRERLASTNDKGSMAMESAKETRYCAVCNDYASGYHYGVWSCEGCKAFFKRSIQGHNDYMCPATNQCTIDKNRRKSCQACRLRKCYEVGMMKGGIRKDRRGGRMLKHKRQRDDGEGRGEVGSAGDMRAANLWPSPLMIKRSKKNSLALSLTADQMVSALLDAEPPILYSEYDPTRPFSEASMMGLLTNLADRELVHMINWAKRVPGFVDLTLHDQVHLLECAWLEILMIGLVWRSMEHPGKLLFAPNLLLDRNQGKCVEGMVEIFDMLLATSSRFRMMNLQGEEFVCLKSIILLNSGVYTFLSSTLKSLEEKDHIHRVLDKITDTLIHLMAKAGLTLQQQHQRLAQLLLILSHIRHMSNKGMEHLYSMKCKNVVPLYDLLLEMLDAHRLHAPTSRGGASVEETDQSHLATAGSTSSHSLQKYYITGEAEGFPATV
Nuclear receptor subfamily 1 group I member 3 (Homo sapiens), sequence (Q14994 whole entry, looked up, the tested form may be a part): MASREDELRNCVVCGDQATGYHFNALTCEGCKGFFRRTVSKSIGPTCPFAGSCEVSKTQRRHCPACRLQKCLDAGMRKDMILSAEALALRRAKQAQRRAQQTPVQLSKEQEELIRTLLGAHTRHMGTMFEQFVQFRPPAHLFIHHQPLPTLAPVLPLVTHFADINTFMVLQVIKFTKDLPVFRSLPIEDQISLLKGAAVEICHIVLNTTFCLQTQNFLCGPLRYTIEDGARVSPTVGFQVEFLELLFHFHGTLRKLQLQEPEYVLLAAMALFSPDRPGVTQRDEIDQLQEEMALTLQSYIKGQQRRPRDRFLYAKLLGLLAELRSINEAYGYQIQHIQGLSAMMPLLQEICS
Glucocorticoid receptor (Homo sapiens), sequence (P04150 whole entry, looked up, the tested form may be a part): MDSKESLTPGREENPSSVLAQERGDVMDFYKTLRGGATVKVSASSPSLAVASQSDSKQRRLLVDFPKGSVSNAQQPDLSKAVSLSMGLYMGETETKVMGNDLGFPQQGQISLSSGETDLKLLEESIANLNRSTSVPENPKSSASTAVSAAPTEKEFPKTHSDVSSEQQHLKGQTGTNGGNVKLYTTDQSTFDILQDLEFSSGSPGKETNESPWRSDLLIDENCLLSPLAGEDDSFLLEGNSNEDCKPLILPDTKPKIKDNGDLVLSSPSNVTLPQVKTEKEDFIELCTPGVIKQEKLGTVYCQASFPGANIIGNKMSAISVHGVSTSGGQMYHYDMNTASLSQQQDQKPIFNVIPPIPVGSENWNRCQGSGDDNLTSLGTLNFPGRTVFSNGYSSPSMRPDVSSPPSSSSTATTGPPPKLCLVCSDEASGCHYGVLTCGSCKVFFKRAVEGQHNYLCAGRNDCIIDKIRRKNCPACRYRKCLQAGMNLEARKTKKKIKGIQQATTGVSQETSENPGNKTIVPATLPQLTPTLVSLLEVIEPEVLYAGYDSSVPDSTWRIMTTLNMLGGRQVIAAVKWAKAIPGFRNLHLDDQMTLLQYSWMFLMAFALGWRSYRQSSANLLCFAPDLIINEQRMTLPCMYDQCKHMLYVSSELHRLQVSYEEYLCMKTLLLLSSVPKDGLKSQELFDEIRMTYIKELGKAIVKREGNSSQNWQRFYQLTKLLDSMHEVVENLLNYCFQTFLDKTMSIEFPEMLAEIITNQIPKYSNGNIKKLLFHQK
Bile acid receptor (Homo sapiens), sequence (Q96RI1 whole entry, looked up, the tested form may be a part): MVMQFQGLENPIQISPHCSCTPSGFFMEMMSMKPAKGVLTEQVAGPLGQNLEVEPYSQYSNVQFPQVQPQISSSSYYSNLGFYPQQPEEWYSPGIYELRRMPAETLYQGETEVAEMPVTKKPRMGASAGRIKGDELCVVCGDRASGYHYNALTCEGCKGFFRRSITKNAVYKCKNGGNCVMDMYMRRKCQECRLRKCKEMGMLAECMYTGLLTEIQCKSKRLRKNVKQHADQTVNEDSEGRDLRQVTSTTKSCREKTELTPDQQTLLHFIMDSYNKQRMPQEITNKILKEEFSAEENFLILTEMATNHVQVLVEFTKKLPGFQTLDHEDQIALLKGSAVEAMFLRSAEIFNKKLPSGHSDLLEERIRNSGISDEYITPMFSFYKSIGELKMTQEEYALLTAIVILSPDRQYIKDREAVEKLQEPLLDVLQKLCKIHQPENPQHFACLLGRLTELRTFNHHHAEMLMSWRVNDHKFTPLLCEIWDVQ
Steroid hormone receptor ERR1 (Homo sapiens), sequence (P11474 whole entry, looked up, the tested form may be a part): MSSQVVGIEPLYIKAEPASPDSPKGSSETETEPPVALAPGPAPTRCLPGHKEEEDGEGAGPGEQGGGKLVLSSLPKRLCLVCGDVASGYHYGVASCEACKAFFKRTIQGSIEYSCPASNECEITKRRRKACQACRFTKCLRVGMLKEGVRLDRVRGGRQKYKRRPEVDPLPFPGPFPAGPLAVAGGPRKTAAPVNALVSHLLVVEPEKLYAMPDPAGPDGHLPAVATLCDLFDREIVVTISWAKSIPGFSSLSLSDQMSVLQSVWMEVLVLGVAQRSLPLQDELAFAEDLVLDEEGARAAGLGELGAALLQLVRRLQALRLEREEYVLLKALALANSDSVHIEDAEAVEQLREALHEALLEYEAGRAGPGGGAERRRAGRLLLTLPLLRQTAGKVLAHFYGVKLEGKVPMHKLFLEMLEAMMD
Estrogen-related receptor gamma (Homo sapiens), sequence (P62508 whole entry, looked up, the tested form may be a part): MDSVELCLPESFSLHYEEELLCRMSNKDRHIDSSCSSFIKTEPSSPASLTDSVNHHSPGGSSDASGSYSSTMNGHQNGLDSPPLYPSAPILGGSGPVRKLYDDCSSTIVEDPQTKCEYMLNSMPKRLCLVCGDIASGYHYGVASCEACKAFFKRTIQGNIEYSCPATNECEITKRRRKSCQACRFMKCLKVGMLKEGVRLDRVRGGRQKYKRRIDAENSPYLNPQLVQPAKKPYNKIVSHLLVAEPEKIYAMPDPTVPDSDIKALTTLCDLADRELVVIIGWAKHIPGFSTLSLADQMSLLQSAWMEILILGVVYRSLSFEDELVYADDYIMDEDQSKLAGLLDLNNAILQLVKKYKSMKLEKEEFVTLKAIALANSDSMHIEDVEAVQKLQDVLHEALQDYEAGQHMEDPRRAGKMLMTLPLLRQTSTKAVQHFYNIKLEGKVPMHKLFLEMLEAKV

Regarding `CC(=O)C(Cl)C(=O)N(C)C` (stereo not drawn), the compound was called inactive in [1], in [2], in [3], in assay [4], in assay [5] and in assay [6]. Also, the call in [7], in [8], in assay [9], in [10], in assay [11] and in assay [12] was inactive. Moreover, the call in assay [13] and in assay [14] was inactive.

Take `CCC[CH2][Sn]([Cl])([Cl])[Cl]`: the call in [1], in assay [2], in assay [3], in [4], in assay [5] and in assay [6] was inactive. For the same compound, the outcome in assay [7], in assay [9], in assay [15], in assay [13], in [14] and in assay [16] was inactive. The compound was called inactive in [17] and in assay [18].

As for `Cc1ccccc1C(=O)Nc1cccc(OC(C)C)c1`, the outcome in assay [1], in assay [2], in assay [3], in assay [4], in assay [5] and in [6] was inactive. Also, the compound was called inactive in [19], in assay [7], in assay [8], in assay [9], in [13] and in assay [14]. For the same compound, the compound was classed as inactive in [20].

Broadly, the AC50 is the midpoint of the concentration-response curve, whichever way the signal moves. For the compound `Nc1ccc(N=Nc2ccc(-c3ccc(N=Nc4c(S(=O)(=O)O)cc5cc(S(=O)(=O)O)c(N=Nc6ccccc6)c(O)c5c4N)cc3)cc2)c(N)c1`, the result in assay [1], in assay [2], in [3], in assay [4], in [5] and in [6] was inactive. In addition, the outcome in assay [7], in assay [9], in [10], in [11] and in [13] was inactive. The AC50 in [12] was 19.9 µM (active).

Values taken from PubChem BioAssay (EPA / NIEHS).
